The campaign covered roughly 1,300 compounds. About 120 (9.2%) were called active. About 35% were inconclusive and are not listed. Calls follow the shape of the dose curve; as a rule, active = well fitted activation curve with a large enough effect; inconclusive = small, poorly fitted or top-dose-only effect; inactive = flat fitted curve, though single readings scatter. A selection follows. A call without a number means that no potency is given here.

Here are results for 44 compounds from PubChem BioAssay AID1963319 (National Center for Advancing Translational Sciences (NCATS), 2024).
Potency is read from the fitted curve at half-maximal effect.

Sequence of Luciferin 4-monooxygenase (Photinus pyralis) (P08659 whole entry, looked up): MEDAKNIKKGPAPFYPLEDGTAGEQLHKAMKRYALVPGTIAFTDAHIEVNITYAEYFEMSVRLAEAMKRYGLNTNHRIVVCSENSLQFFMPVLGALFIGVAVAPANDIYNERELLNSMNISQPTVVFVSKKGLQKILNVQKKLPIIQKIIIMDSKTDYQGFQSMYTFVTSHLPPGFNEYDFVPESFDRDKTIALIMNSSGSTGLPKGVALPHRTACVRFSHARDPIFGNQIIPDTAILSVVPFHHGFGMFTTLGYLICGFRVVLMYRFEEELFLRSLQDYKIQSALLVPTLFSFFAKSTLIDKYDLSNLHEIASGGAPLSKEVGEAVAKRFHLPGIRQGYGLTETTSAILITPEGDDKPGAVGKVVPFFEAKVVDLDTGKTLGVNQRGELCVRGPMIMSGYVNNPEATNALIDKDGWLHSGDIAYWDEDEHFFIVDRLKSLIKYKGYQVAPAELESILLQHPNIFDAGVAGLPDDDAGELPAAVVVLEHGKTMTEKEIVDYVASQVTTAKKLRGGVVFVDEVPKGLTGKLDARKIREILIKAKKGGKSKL

This assay has as its target Luciferin 4-monooxygenase (Photinus pyralis) (UniProt P08659). Description: Firefly luciferase (FLuc-C-HiBiT) SDR gain of signal screen - plus ATP.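 Also: signal reports ligand binding via conformational change of the enzyme rather than luciferase catalysis; nearly all actives have a fitted effect of over 55% in size.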 The settings on record: purified FLuc-C-HiBiT + ATP, HiBiT complementation luminescence; series mostly up to 32.7 µM. The text has this: PI: James Inglese Ph.D. National Center for Advancing Translational Sciences (NCATS), National Institute of Health (NIH), Maryland Discovery and optimization of novel protein-binding ligands underlies many of the methods and applications of biology, drug discovery, clinical diagnostics, and environmental toxicology. Assays for detecting the interaction of, for example, a molecule with a macromolecular target also referred to here as the target of interest (TOI) is dependent on a compatible output technology. Depending on the nature and knowledge surrounding the TOI, whether a receptor, enzyme, regulatory subunit or scaffold, or a sequence-defined nucleic acid folded into a complex tertiary structure, assay strategies can vary widely. Here we exploit ligand-biased changes in the structural dynamics of the target protein to control reporter alpha complementation allowing a non-competitive, non-functional, non-separation measure of ligand-target interaction. […] Using a chemical library of >1,200 compounds enriched for scaffolds known to be associated with the inhibition of firefly luciferase (FLuc) activity (PubChem AIDs 2309) we first illustrate and compare the Structural Dynamics Response (SDR) assay vs. the standard functional FLuc enzyme assay (2). Secondly, we show the specificity and sensitivity of the SDR for the Abelson tyrosine kinase (ABL1) compared to the serine/threonine protein kinase A, using an enriched chemical library of 128 compounds selected, in part, for activity annotated with ABL1 kinase activity using the Pharos database (3). References: (1) A. S. Dixon et al., NanoLuc Complementation Reporter Optimized for Accurate Measurement of Protein Interactions in Cells. ACS Chem Biol 11, 400-408 (2016). […] Chemistry & Biology, 19, 1060 - 1072 (2012). (3) K. J. Kelleher et al., Pharos 2023: an integrated resource for the understudied human proteome. Nucleic Acids Res 51, D1405-D1416 (2023).
1. Reagent. Dispense 4 uL FLuc-C-HiBiT enzyme-buffer solution per well at a final enzyme concentration of 10 nM with or without 10 uM ATP into columns 2-48 of white, solid bottom medium bind 1536-well plates (Greiner Bio-One) by BioRaptr 2. Dispense respective buffer without enzyme at 4 uL/well in column 1 of assay plates. 2. Compounds. Library compounds and PTC124 control added at 23 nL per well, transfer by Pin Tool. 3. Incubation. Incubate enzyme and compounds at room temperature for >30 min, protect from light. 4. Reagent. (SDR assay) Add 3 uL/well of Nano-Glo HiBiT reagent (Promega) to assay plates for SDR assay with ATP. 5. Incubation. Incubate enzyme and substrate or detection reagent at room temperature for 5-10 min, protect from light. 6. Detector. HiBiT SDR assay measured using CCD-based camera (ViewLux) with settings as follows: Exposure, 1 sec; Gain, High; Speed, Slow; Binning, 2X. REFERENCES: Inglese J, Shamu CE and Guy RK, Reporting data from high throughput screening of small molecule libraries, Nature Chemical Biology, 2007, 3(8): 438-441. doi.org/10.1038/nchembio0807-438.
(HiBiT is a short tag that completes a luciferase, so light tracks the accessible tagged protein.)
For the compound `O=C(/C=C/c1ccccc1)Nc1cc(-c2nc3cc(Cl)ccc3o2)ccc1Cl`, the Potency entry was “inactive”.

With `OCc1cccc(-c2cc3c(cn2)CN(Cc2ccccc2)CCN3)c1`, the Potency result was “inactive”.

As to `Cc1nn(-c2ccc(C(C)C)cc2)c(C)c1[C@@H]1C=C[C@@H](NC(=O)Nc2ccccc2)C1`, the Potency entry is “inactive”.

Consider `Oc1cccc(-c2cc3c(cn2)CN(Cc2cccnc2)CCN3)c1`, for which the Potency result is “inactive”.

Turning to `CC(=O)Oc1ccccc1C(=O)Nc1ccc(-c2nc3ccc(C)cc3s2)cc1`, the Potency result is “inactive”.

For the compound `O=C(Nc1ccccc1)c1nc2c(o1)CCN(Cc1cccc(Cl)c1)CC2`, the Potency entry was “inactive”.

Regarding `Cc1ccc(-c2nnc(SCc3ccccc3C)o2)cc1`, the Potency entry was “inactive”.

As for `CC(=O)c1ccc(NC(=O)CSc2nnc(NC(=O)Nc3ccccc3)s2)cc1`, the Potency result is “inactive”.

Turning to `COc1ccc(C(=O)Nc2onc3c2CCCC3)cc1`, the Potency is 3.94 µM (active).

With `OCCN1CCN(c2nc(N3CCCCC3)c3cnn(-c4ccc(Cl)cc4)c3n2)CC1`, the Potency result was “inactive”.

As for `Cc1ccc(-c2nc(C(=O)N(C)Cc3ccccc3)no2)cc1`, the Potency entry was “inactive”.

For `CC(=O)c1nn(-c2ccc(OC(F)(F)F)cc2)nc1Nc1ccccc1`, the Potency result is “inactive”.

Take `COc1ccc(-c2nc3ccccc3s2)cc1NC(=O)COc1ccccc1C`: the Potency entry is “inactive”.

In the case of `CC(=O)Nc1ccc(NC(=O)CCCc2nc(-c3ccc(C(C)(C)C)cc3)no2)cc1`, the Potency entry is “inactive”.

In the case of `OCC1CCCN(c2ncnc3c2cnn3-c2ccccc2)C1` (centres undefined), the Potency was 0.785 µM (active).

With `Cc1cccc(C(=O)Nc2ccc(-c3nc4ccccc4s3)c(C)c2)c1`, the Potency entry is “inactive”.

Take `CCc1cccc(NC(=O)c2cc(-c3ccccc3)n[nH]2)c1`: the Potency entry is “inactive”.

As to `CNc1nc(C(=O)NCc2ccc3[nH]c(-c4ccc(F)cc4)c(C)c3c2)cs1`, the Potency result is “inactive”.

As for `Cc1ccc(Nc2c(-c3ccc(N(C)C)cc3)nc3nc[nH]n23)cc1`, the Potency result was “inactive”.

In the case of `Cc1cc(C)n(CCC(=O)N2CCC(Cc3noc(C4CC4)n3)C2)n1` (centres undefined), the Potency result was “inactive”.

Consider `O=C(COc1ccc(Cl)cc1)Nc1ccc(-c2nc3cc(Cl)ccc3o2)c(O)c1`, for which the Potency entry was “inactive”.

For the compound `COc1ccccc1OC1(C(=O)O)CCN(c2ncnc3nc[nH]c23)CC1`, the Potency result is “inactive”.

`CN1CCN(C[C@@H]2CN(C(=O)CCCc3ccccc3)C[C@@H]2CO)CC1`: the Potency result is “inactive”.

Turning to `Cc1nn(-c2ccc(C(C)C)cc2)c(C)c1[C@@H]1C=C[C@@H](NC(=S)NCC(C)C)C1`, the Potency entry was “inactive”.

As for `Cc1ccc(C(=O)Nc2ccc(-c3nc4ccccc4s3)c(O)c2)cc1`, the Potency entry was “inactive”.

Regarding `CCNC(=O)C1C(c2cccc(NC(=O)c3ccc(OC)cc3)c2)OC(=O)N1Cc1ccc(C)cc1` (centres undefined), the Potency was 3.94 µM (active).

Turning to `Fc1ccc(Nc2nc(-c3ccccc3F)no2)cc1`, the Potency entry was “inactive”.

Consider `C[S+](=O)([O-])CCn1ncc2cc(OCc3cccc(-c4ccccc4)c3)ccc21`, for which the Potency result was “inactive”.

For the compound `Cc1ccc2cc(CN3CCN(CC(N)=O)CC3)c(-c3cccs3)nc2c1`, the Potency entry was “inactive”.

As to `CN1c2cc(C(=O)Nc3ccccc3)ccc2C(=O)N2CCCCCC21` (centres undefined), the Potency result is “inactive”.

Consider `O=C(NC1CCN(c2cc(-c3ccc(F)cc3)[nH]n2)C1)c1cc2ccccc2[nH]1` (centres undefined), for which the Potency result was “inactive”.

On to `COc1ccc(CC(=O)Nc2ccc(-c3nc4ccccc4s3)c(C)c2)cc1`, for which the Potency entry is “inactive”.

Take `COc1ccc(-c2cc(N3CCCC(NC(=O)c4ccsc4)C3)n[nH]2)cc1` (centres undefined): the Potency entry is “inactive”.

Regarding `Cc1cccc(-c2cccc(NC(=O)C3CCCN(C(=O)CC(F)(F)F)C3)c2)c1` (centres undefined), the Potency entry was “inactive”.

As for `Cc1nn(-c2ccc(C(C)(C)C)cc2)c(C)c1[C@@H]1C=C[C@@H](NC(=O)c2ccco2)C1`, the Potency result was “inactive”.

`Oc1ccc(-c2nc(C3CC3)nc3c2CCN(Cc2cccc(F)c2)CC3)cc1`: the Potency result was “inactive”.

`Cc1nn(-c2ccc(C(C)C)cc2)c(C)c1[C@@H]1C=C[C@@H](NC(=O)CC2(CC(=O)O)CCCC2)C1`: the Potency entry is “inactive”.

As to `COc1cc(F)ccc1-c1ccc(COc2ccc3c(cnn3CCC(=O)O)c2)cc1`, the Potency entry is “inactive”.

Take `CC(C)C(=O)Nc1cc(-c2nc3ccccc3s2)ccc1Cl`: the Potency result was “inactive”.

With `COc1cccc(-c2nc3ccc(-c4ccc5c(c4)OCO5)cc3o2)c1OC`, the Potency result is “inactive”.

Consider `Cc1ccc(Cl)cc1-n1ncc2c(N3CCC(C(N)=O)CC3)ncnc21`, for which the Potency result is “inactive”.

For `OC1(CN2CCCCC2)CCN(c2nc3ccccc3s2)C1` (centres undefined), the Potency result was “inactive”.

In the case of `O=C(CSc1ccc(F)cc1)Nc1ccccc1-c1nc2ccccc2s1`, the Potency entry was “inactive”.

As for `CCOC(=O)C1CCN(C(=O)c2cccc3c2CCN3C(=O)Nc2ccccc2)CC1`, the Potency is 3.13 µM (active).
